Results taken from PubChem BioAssay (NCI).
Compounds without any hit were thinned out: in the full panel of roughly 83,000, 20% have a hit.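 48-hour exposure, single concentration, 96-well plates; percent growth endpoint where 0 means no net growth. Active: below 10.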 Active and inactive are the calls of the source.

These compounds were tested on OVCAR-5 ovarian (assay: NCI-60 one-dose screen, 48 h (100 = growth as untreated, 0 = no growth, -100 = all killed)). Conditions: 10 µM unless noted.

| Structure (SMILES) | growth |
| --- | --- |
| O=C(N/N=C/c1ccccc1Cl)c1cccc2ccccc12 | 104% (inactive) |
| CCOP1(=O)CC(C)=C(Cl)C(P(=O)(O)O)C1 (stereo not given) | 94.8% (inactive) |
| NC(N)=Nc1ccc(/C=C2\C=Cc3ccccc32)cc1 | 80.7% (inactive) |
| C/C=C(/C)C(=O)OC1C=C(CO)C(=O)C(OC(=O)C(C)(O)C(C)Cl)C1C(C)C (stereo not given) | -43.2% (active) |
| CN1CCN(Cc2ccc(NC(=O)c3ccc(C#Cc4c(N)ncc5ccc(F)cc45)cc3)cc2C(F)(F)F)CC1 | -52.8% (active) |
| CCCCCCCCC(=O)Nc1ccc(O)cc1 | 106% (inactive) |
| COc1cc(/C=C/C(=O)c2ccc(F)cc2)ccc1OCCCCOc1cc2c(cc1OC)C(=O)N1CCCC1C=N2 (stereo not given) | -4.68% (active) |
| COc1ccc(-c2cc(C#N)c(NNC(C)=O)[nH]2)cc1 | 94.7% (inactive) |
| COc1cc(-c2nc(/C=C3/C(=O)Nc4ccccc43)c3ccccn23)cc(OC)c1OC | 82.9% (inactive) |
| CCN(CC)CCNc1ncnc2c1cnn2-c1ccc(Cl)cc1 | 89.6% (inactive) |
| Nc1cc2c(cc1Br)[nH]c(=O)c1ccccc12 | 94% (inactive) |
| COc1ccc(C(=O)CN2C(=O)NC(c3ccccc3)(c3ccccc3)C2=O)cc1 | 98.7% (inactive) |
| CC[C@@H](C)/C=C(C)/C=C/C(=O)c1c(O)c(-c2ccc(OC(=O)[C@@]34CC[C@@](C)(C(=O)O3)C4(C)C)cc2)cn(O)c1=O | 55.7% (inactive) |
| COc1ccc2c(N)ncc(C#Cc3cc(C(=O)Nc4ccc(CN5CCN(C)CC5)c(C(F)(F)F)c4)cnc3C)c2c1 | -21.6% (active) |
| COc1cc2c(cc1OC)C(Cc1cc(OC)c(OC)cc1[N+](=O)[O-])=NCC2 | 73.6% (inactive) |
| Cc1ccc(C(=O)C(Br)C(Br)c2ccccc2)cc1 (stereo not given) | 102% (inactive) |
| Br/C(=N\Nc1nn[nH]n1)c1ccccc1 | 102% (inactive) |
| O=C(Nc1cccc(Cn2c(=O)[nH]c3ccc(Oc4ncccn4)cc3c2=O)c1)c1cccc(F)c1 | 96.1% (inactive) |
| Cc1c(C(N)=O)sc2c1c(=O)n(Cc1ccccc1)c1nnc(S(C)(=O)=O)n21 | 135% (inactive) |
| COc1ccc(C(=O)N2N=C(c3ccc(Br)cc3)CC2c2cn(-c3ccccc3)nc2-c2ccccc2)cc1 (stereo not given) | 101% (inactive) |

| Structure (SMILES) | growth |
| --- | --- |
| CCOC(=O)CNS(=O)(=O)CC(=O)c1ccccc1 | 101% (inactive) |
| COc1ccc(C(=O)c2no[n+]([O-])c2C(=O)c2ccc(OC)cc2)cc1 | 89.8% (inactive) |
| C=C(NC(=O)[C@H](C(C)C)N(C)c1cccc2[nH]ccc12)C(=O)OC | 101% (inactive) |
| COC1=C(OC)C(=O)c2ccccc2C1=O | 101% (inactive) |
| O=C(Cc1ccccc1[N+](=O)[O-])c1ccc2c(c1)OCO2 | 104% (inactive) |
| COC(=O)c1c[n+]([O-])ccc1OC | 117% (inactive) |
| O=C(CN1CCN(c2cccc(Cl)c2)CC1)N1CCN(c2nnc(-c3ccc(Cl)cc3)c(-c3ccc(Cl)cc3)n2)CC1 | 96.3% (inactive) |
| CC(C)C(=O)c1ccc(Cl)s1 | 105% (inactive) |
| CCOC(=O)c1csc(-c2ccc(COC(=O)c3ccccc3)o2)n1 | 102% (inactive) |
| OCCN1CCN(CC/C=C2/c3ccccc3Sc3ccc(C(F)(F)F)cc32)CC1 | 82.4% (inactive) |
| CCCCCCCCCCCCCCCCCC(=O)Nc1ccc(O)cc1 | 117% (inactive) |
| OCCN1CCCN(CCCN2c3ccccc3Sc3ccc(C(F)(F)F)cc32)CC1 | 83.9% (inactive) |
| C=C1CCC2C3(C)COC(c4ccccc4)OC3CCC2(C)C1C/C=C1/C(=O)OCC1O (stereo not given) | 117% (inactive) |
| Cc1c(CN(C)C)cc(C(C)C)cc1C(C)C | 115% (inactive) |
| CC(=O)Oc1cc2ccccc2cc1C(C)C | 98.9% (inactive) |
| COc1cc2cc3cc4cc(OC)c(OC)cc4c(C)[n+]3cc2cc1OC (tested in a mixture with another compound) | 104% (inactive) |
| COc1ccc(NC(=O)/C=C(C)/C=C/C=C(C)/C=C/C2=C(C)CCCC2(C)C)cc1 | 94.8% (inactive) |
| O=C1C(Cl)=C(SC2=NCCN2)C(=O)c2ccccc21 | 97.4% (inactive) |
| Cc1ccc(C(=O)Nc2ccc(CN3CCN(C)CC3)c(C(F)(F)F)c2)cc1C#Cc1cnc(N)c2ccc(F)cc12 | -90.2% (active) |
| Cc1ncc(C(=O)Nc2ccc(CN3CCN(C)CC3)c(C(F)(F)F)c2)cc1C#Cc1c(N)ncc2ccccc12 | -92.6% (active) |
